Results reported in PubChem BioAssay (NCI).
About 83,000 compounds went through this panel and 20% of them were active in at least one assay; those are over-represented in the sample as a whole.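 Negative percent growth values reflect cell death: -40 means 40% of the cells present at the start died, and -100 means all died.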 Active and inactive are the calls of the source. The calls were made as follows: active = growth percent below 10; inactive = the rest.

The compounds below were run on MDA-MB-468 breast (assay: NCI-60 one-dose screen, 48 h (100 = growth as untreated, 0 = no growth, -100 = all killed)). Conditions: 10 µM unless noted.
For `CSc1ccc2c(c1)c(CCN)c(C)n2Cc1ccc(Cl)c(Cl)c1`, the growth was -67.1% (active).
For `Cc1cc(C)c2c(Nc3ncnc4c3sc3nc(C)cc(C)c34)n[nH]c2n1`, the growth was 92.2% (inactive).
For `O=c1c2cc(Br)cc(Br)c2nc(-c2ccc(Cl)cc2)n1/N=C/c1cccc(F)c1`, the growth was 62.6% (inactive).
For `O=CNCCc1ccccc1`, the growth was 97.8% (inactive).
In the case of `O=C1C=CC(=O)N1Cc1ccco1`, the growth is reported as 65.4% (inactive).
For `COc1ccc(C2=C(Br)C(=O)c3nc(C)ccc3C2=O)cc1`, the growth was 87.1% (inactive).
`CCOC(=O)c1ccc(N2NC(=O)/C(=C/c3ccc([N+](=O)[O-])o3)C2=O)cc1` was tested, and the growth was 106% (inactive).
For `COCCNc1ccc2ncc(C#Cc3cncc(C(=O)Nc4ccc(CN5CCN(C)CC5)c(C(F)(F)F)c4)c3)n2n1`, the growth was -59.9% (active).
`COc1cc(Nc2ncccc2NC(=O)c2cn(Cc3cccc(Oc4ccccc4)c3)nn2)cc(OC)c1` was tested, and the growth was 65.9% (inactive).
For `Oc1ccc(CSc2nnc(-c3ccc(Oc4ccccc4)cc3)o2)c2cccnc12`, the growth was 30.7% (inactive).
`CC(O)CN(CCO)CCN(CCO)CC(C)O` (stereo not drawn) was tested, and the growth was 94.8% (inactive).
For `CN(Cc1ccccc1)c1nc(Cl)c(C2CC(c3ccc(Cl)cc3)=Cc3[nH][nH]c(=O)c32)s1` (stereo not drawn), the growth was 106% (inactive).
For `C=C1NC(=O)C(C(C)CC)NC(=O)C2CSCC(NC(=O)CCC(=O)O)C(=O)NC(Cc3ccccc3)C(=O)NC(C)C(=O)NC(CC(C)CC)C(=O)NC(C(=O)NC(Cc3ccccc3)C(=O)N3CCCC3C(=O)N2)C(C)OC(=O)C(CO)NC(=O)C(C(O)COC)N(C)C(=O)C(C(C)C)NC(=O)C(CC(C)CC)NC1=O` (stereo not drawn), the growth was 0.0436% [6 µM] (active).
